Results from PubChem BioAssay AID1159580 (chemical genetic matrix, 2015).
Screen size: about 5,500 compounds; about 2,000 (36%) were called active. Not shown: some 18% with an inconclusive outcome. Rule as the data show it: active = normalized growth mostly below about 0.91 (no sharp cut-off); inconclusive = no clear call, values can overlap the other calls; inactive = mostly above about 0.92. Some of the results follow.

Experiment: chemical genetic growth profiling, strain panel (AID 1159580);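 also: tested at 20 µM; growth read once vehicle control cultures reached saturation at 30 °C; 1 = growth at the plate median or of vehicle wells; lower values mean less growth of the strain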
Settings: S. cerevisiae deletion strains, growth OD

Measured: normalized growth

CC(C)CCCC(C)[C@H]1CCC2C3CC[C@H]4CC(=O)CC[C@]4(C)C3CC[C@@]21C (some centres not stated)
inactive: locus YAL021C, strain ccr4, active compounds read low 0.957 | locus YAL026C, strain drs2, active compounds read low 1 | locus YAL030W, strain snc1, active compounds read low 0.996 | locus YBL061C, strain skt5, active compounds read low 0.998 | locus YBR009C, strain hhf1, active compounds read low 1.03 | locus YBR023C, strain chs3, active compounds read low 0.989 | locus YBR171W, strain sec66, active compounds read low 0.991 | locus YBR231C, strain swc5, active compounds read low 1.01 | locus YBR279W, strain paf1, active compounds read low 0.997 | locus YCL011C, strain gbp2, active compounds read low 0.975 | locus YCL016C, strain dcc1, active compounds read low 0.995 | locus YCL061C, strain MRC1, active compounds read low 0.977 | locus YCL069W, strain vba3, active compounds read low 0.992 | locus YCR088W, strain abp1, active compounds read low 0.982 | locus YDL005C, strain med2, active compounds read low 0.986 | locus YDL040C, strain nat1, active compounds read low 0.984 | locus YDR001C, strain nth1, active compounds read low 0.987 | locus YDR069C, strain doa4, active compounds read low 0.993 | locus YDR137W, strain rgp1, active compounds read low 0.958 | locus YDR159W, strain sac3, active compounds read low 0.984 | locus YDR195W, strain ref2 0.974 | locus YDR297W, strain sur2, active compounds read low 0.983 | locus YDR334W, strain swr1, active compounds read low 0.96 | locus YDR335W, strain msn5, active compounds read low 0.97 | locus YDR392W, strain spt3, active compounds read low 0.97 | locus YEL003W, strain gim4, active compounds read low 0.981 | locus YEL037C, strain rad23, active compounds read low 0.987 | locus YEL061C, strain CIN8 (second series), active compounds read low 0.98 | locus YER015W, strain faa2, active compounds read low 1.02 | locus YER016W, strain bim1, active compounds read low 0.985 | locus YER111C, strain swi4, active compounds read low 0.995 | locus YER155C, strain BEM2 (second series), active compounds read low 1.01 | locus YFR010W, strain ubp6, active compounds read low 0.969 | locus YGL167C, strain pmr1, active compounds read low 0.998 | locus YGL173C, strain kem1, active compounds read low 0.988 | locus YGL227W, strain vid30, active compounds read low 0.994 | locus YGL240W, strain doc1, active compounds read low 1.03 | locus YGL253W, strain hxk2, active compounds read low 0.984 | locus YHR013C, strain ard1, active compounds read low 0.972 | locus YHR027C, strain rpn1, active compounds read low 0.986 | locus YHR142W, strain chs7, active compounds read low 0.93 | locus YJL092W, strain hpr5, active compounds read low 0.961 | locus YJL095W, strain BCK1 (second series), active compounds read low 1.01 | locus YJL115W, strain asf1, active compounds read low 0.971 | locus YJL129C, strain trk1, active compounds read low 0.935 | locus YJL154C, strain vps35, active compounds read low 0.992 | locus YJL164C, strain tpk1, active compounds read low 0.979 | locus YJL166W, strain qcr8, active compounds read low 0.992 | locus YJL187C, strain SWE1, active compounds read low 0.991 | locus YKL160W, strain elf1, active compounds read low 0.963 | locus YKR026C, strain gcn3, active compounds read low 0.991 | locus YKR091W, strain srl3, active compounds read low 0.984 | locus YLL001W, strain dnm1, active compounds read low 0.987 | locus YLL026W, active compounds read low 0.997 | locus YLL041C, strain sdh2, active compounds read low 0.979 | locus YLR027C, strain aat2, active compounds read low 0.988 | locus YLR221C, strain rsa3, active compounds read low 0.962 | locus YLR258W, strain gsy2, active compounds read low 1.01 | locus YLR262C, strain YPT6 (second series), active compounds read low 1 | locus YLR320W, strain mms22, active compounds read low 0.993 | locus YLR342W, strain FKS1, active compounds read low 0.993 | locus YLR357W, strain rsc2, active compounds read low 0.996 | locus YLR370C, strain arc18, active compounds read low 0.98 | locus YLR384C, strain iki3, active compounds read low 0.996 | locus YML120C, strain ndi1, active compounds read low 0.949 | locus YMR058W, strain fet3, active compounds read low 0.973 | locus YMR125W, strain sto1, active compounds read low 0.981 | locus YMR129W, active compounds read low 0.957 | locus YMR205C, strain PFK2, active compounds read low 1.02 | locus YMR231W, strain pep5, active compounds read low 0.985 | locus YNL071W, strain lat1, active compounds read low 0.989 | locus YNL209W, strain ssb2, active compounds read low 0.992 | locus YNL248C, strain rpa49, active compounds read low 0.935 | locus YNL322C, strain KRE1 (second series), active compounds read low 0.981 | locus YNR049C, strain mso1, active compounds read low 0.986 | locus YOR001W, strain rrp6, active compounds read low 0.941 | locus YOR070C, strain gyp1, active compounds read low 0.994 | locus YOR080W, strain dia2, active compounds read low 0.976 | locus YOR083W, strain WHI5, active compounds read low 0.952 | locus YOR106W, strain vam3, active compounds read low 0.974 | locus YOR265W, strain rbl2, active compounds read low 0.989 | locus YOR270C, strain vph1, active compounds read low 0.981 | locus YOR290C, strain snf2, active compounds read low 0.976 | locus YPL051W, strain arl3, active compounds read low 0.975 | locus YPL078C, strain atp4, active compounds read low 0.949 | locus YPL106C, strain sse1, active compounds read low 1.01 | locus YPL240C, strain hsp82, active compounds read low 0.987

C[C@]12CCC3C(CC[C@H]4C[C@H](O)CC[C@]34C)C1CCC2=O (some centres not stated)
inactive: locus YLR113W, strain HOG1, active compounds read low 0.912 | locus YNL183C, strain NPR1, active compounds read low 0.837 | locus YOR231W, strain MKK1, active compounds read low 0.861 | locus YPL256C, strain CLN2, active compounds read low 0.853
active: locus YHR030C, strain SLT2, active compounds read low 0.63 | locus YHR079C, strain IRE1, active compounds read low 0.831 | locus YJL095W, strain BCK1, active compounds read low 0.736 | locus YJR066W, strain TOR1, active compounds read low 0.815

CC(=O)[C@H]1CC[C@H]2[C@@H]3CC[C@H]4C[C@H](O)CC[C@]4(C)[C@H]3C(=O)C[C@]12C
inactive: locus YAL040C, strain CLN3, active compounds read low 0.999 | locus YCL061C, strain MRC1 (second series), active compounds read low 0.995 | locus YDR363W, strain ESC2, active compounds read low 0.983 | locus YER002W, strain NOP16, active compounds read low 0.993 | locus YGR078C, strain PAC10, active compounds read low 0.994 | locus YMR263W, strain SAP30, active compounds read low 1 | locus YMR307W, strain GAS1, active compounds read low 0.981 | locus YNL175C, strain NOP13, active compounds read low 0.974 | locus YNL197C, strain WHI3, active compounds read low 0.994 | locus YNL224C, strain SQS1, active compounds read low 1.01 | locus YOR083W, strain WHI5 (second series), active compounds read low 0.997 | locus YPL055C, strain LGE1, active compounds read low 0.947
